The values that follow come from PubChem BioAssay (Tox21).

Records with an inconclusive call do not appear. Unmarked numbers belong to inactive results. Active and inactive are the calls of the source. Calls follow the shape of the dose curve; as a rule, active = well fitted activation curve with a large enough effect in the signal ratio in the repeat runs (not every such curve was filed as active); inconclusive = weak or mixed curves, or effect the other way; inactive = flat fitted curve, though single readings scatter; the % refers to the signal ratio.
% is scaled to controls: 0 for no effect and ±100 for the full control effect; potency is read from the fitted curve at half-maximal effect.

Chain of Estrogen receptor beta (Homo sapiens) (Q92731 whole entry, looked up): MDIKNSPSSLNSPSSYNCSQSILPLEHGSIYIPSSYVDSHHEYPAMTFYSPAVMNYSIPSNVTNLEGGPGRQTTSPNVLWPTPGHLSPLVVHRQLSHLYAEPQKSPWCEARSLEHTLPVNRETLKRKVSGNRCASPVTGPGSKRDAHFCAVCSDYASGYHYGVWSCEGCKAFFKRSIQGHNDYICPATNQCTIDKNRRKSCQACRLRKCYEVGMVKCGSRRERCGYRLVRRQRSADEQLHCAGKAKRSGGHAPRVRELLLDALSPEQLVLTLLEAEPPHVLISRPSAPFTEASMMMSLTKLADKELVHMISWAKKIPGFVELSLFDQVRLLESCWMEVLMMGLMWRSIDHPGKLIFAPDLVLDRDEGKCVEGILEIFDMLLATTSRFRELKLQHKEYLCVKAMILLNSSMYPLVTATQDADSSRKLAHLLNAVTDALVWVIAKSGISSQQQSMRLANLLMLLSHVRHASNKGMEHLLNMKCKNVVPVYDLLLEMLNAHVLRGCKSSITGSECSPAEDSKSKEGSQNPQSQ

The experiment deals with Estrogen receptor beta (Homo sapiens) (UniProt Q92731). The experiment can be described thus: qHTS assay to identify small molecule agonists of the estrogen receptor beta (ER-beta) signaling pathway (AID 1259377). The note with it: ER-beta-UAS-bla HEK293T, beta-lactamase FRET ratio, 16 h; series mostly up to 92.4 µM; activation: at the top concentration. The text has this:
U.S. Tox21 Program National Center for Advancing Translational Sciences [NCATS] NIH Chemical Genomics Center [NCGC] U.S. Environmental Protection Agency [EPA] National Institutes of Environmental Health Sciences [NIEHS] National Toxicology Program [NTP] U.S. Food and Drug Administration [FDA] Tox21 Assay Overview: Estrogen receptor (ER), a nuclear hormone receptor, plays an important role in development, metabolic homeostasis and reproduction. Two subtypes of ER, ER-alpha and ER-beta, have similar expression patterns with some uniqueness in both types. Endocrine disrupting chemicals (EDCs) and their interactions with steroid hormone receptors like ER causes disruption of normal endocrine function. To identify the compounds that activate ER signaling, an ER beta-UAS-bla GripTite cell line (Life technologies, Madison, WI, USA) containing a beta-lactamase reporter gene under the control of an Upstream Activator Sequence (UAS) was used to screen Tox21 10K compound library.
Tox21 Assay Protocol Summary: ER-beta-UAS-bla HEK293T cells were dispensed at 2,000 cells/5 uL of assay medium containing 2% charcoal stripped FBS per well into black wall/clear-bottom 1536-well plates using a Multidrop Combi (ThermoFisher Scientific, Waltham, MA) dispenser. After the assay plates were incubated at a 37C and 5% CO2 for 6 hr, 23 nL of compounds dissolved in DMSO, positive controls or DMSO only was transferred to the assay plate by a Pintool station (Kalypsys, San Diego, CA). The plates were incubated at 37C and 5% CO2 for 16 hr. Then 1 uL of LiveBLAzerTM B/G FRET substrate was added using a BioRAPTR FRD (Flying Reagent Dispenser, Aurora Discovery, San Diego, CA). After the plates were incubated at room temperature for 2 hours, fluorescence intensity was measured by an Envision plate reader (PerkinElmer, Shelton, CT).
On to `NC(=O)CS(=O)C(c1ccccc1)c1ccccc1` (stereo not given), for which the “activation” value is 0.888% [at 42.5 µM].
The same measure, in the same setting: the same measure for `C=CC1(C)OC(=O)N(c2cc(Cl)cc(Cl)c2)C1=O` (stereo not given): -4.64%; for `ClCCCCCCCl`: 0.781%.
Turning to `COc1cc(CC(C)N)cc(OC)c1OC` (stereo not given), the “activation” value was 1.68%.
With `C=CCCC#N`, the “activation” value is 0.323%.
The same measure, in the same setting: the same measure for `CC#Cc1cc(C)nc(Nc2ccccc2)n1`: 1.13%; for `CCCOC(=O)c1cncn1C(C)c1ccccc1` (stereo not given): 3.51% [at 42.5 µM]; for `COc1cccc(C=O)c1`: -0.177%.
Same read-out and setting: the same measure for `C1CN2CCC1CC2`: 0.53% [at 42.5 µM]; for `CC(O)CCl` (stereo not given): 0.372%; for `O=C(NC(O)C(Cl)(Cl)Cl)NC(O)C(Cl)(Cl)Cl` (stereo not given): 3.52% [at 42.5 µM].
With `CC(C)(C)C(=O)Cl`, the “activation” value is -0.686%.
`CCC(C)C(C)(COC(N)=O)COC(N)=O` (stereo not given): the “activation” value was -0.193% [at 42.5 µM].
On the same count and under the same terms, the same measure for `O=C(Cl)C(Cl)(Cl)Cl`: 5.01%; for `NC1(c2ccccc2)CCCCC1`: -1.93%; for `Clc1cc2c(cc1Cl)Oc1cc(Cl)c(Cl)cc1O2`: -4.72% [at 0.348 µM].
Still for that read-out and setting: next, `CC[C@H](N)c1ccccc1`: -0.0155%; `CC(=NC#N)N(C)Cc1ccc(Cl)nc1`: 0.22%; `CC(=O)CN(CC(C)=O)N=O`: -1.79%.
As to `ClC1=C(Cl)C2(Cl)C(CBr)CC1(Cl)C2(Cl)Cl` (stereo not given), the Potency result is “inactive”.
With `O=C1C2CC=CCC2C(=O)N1SC(Cl)(Cl)Cl` (stereo not given), the Potency is 8.6 µM (active).
With `CC(Cc1ccccc1)NCCCCl` (stereo not given), the “activation” value was 1.71% [at 42.5 µM].
On to `CN=CNc1ccc(C)cc1C`, for which the “activation” value is 2.05%.
Still for that read-out and setting: the same measure for `CCNP(=S)(OC)O/C(C)=C/C(=O)OC(C)C` (stereo not given): -0.656%.
For the compound `CCCN1CCC[C@@H]2Cc3[nH]ncc3C[C@H]21`, the “activation” value is -7.5% [at 42.5 µM].
For `O=c1[nH]oc2c1CCNC2`, the “activation” value is -1.96% [at 42.5 µM].
On the same count and under the same terms, the same measure for `O=C1CCCCC1Cl` (stereo not given): 4.64%.
With `C=C(C)[C@H]1CN[C@H](C(=O)O)[C@H]1CC(=O)O`, the “activation” value was 1.06% [at 42.5 µM].
For `CCN(CC)C1CCCCC1`, the “activation” value is 5.51%.
Consider `CCN(CCO)CCO`, for which the “activation” value is -2.39%.
The same measure, in the same setting: the same measure for `CC(C)[C@]12CC(=O)[C@H](C)[C@H]1C2`: 0.0926%.
The same measure, in the same setting: next, `CC(C)(O)C(Cl)(Cl)Cl`: 4.39% [at 42.5 µM].
With `CCCOC(=O)Cc1ccc(OCC(=O)N(CC)CC)c(OC)c1`, the “activation” value is -0.47% [at 42.5 µM].
In the case of `CCOC(=O)C(SP(=S)(OC)OC)c1ccccc1` (stereo not given), the “activation” value was 0.133%.
Still for that read-out and setting: next, `CCOc1cc(OP(=S)(OC)OC)nc(CC)n1`: -0.796%; `Cc1ccc2cc(C)ccc2c1`: 0.255%; `BrCCc1ccccc1`: 1.92%.
Still for that read-out and setting: next, `ClC(Cl)(Cl)Cl`: -0.387%; `O=C(O)C(Cl)Br` (stereo not given): -0.0255%.
As for `C=C(Cl)CSC(=S)N(CC)CC`, the “activation” value is -0.467%.
